# From PMC4336329 (PLoS ONE, 2015)
# The whole screen tested about 310,000 compounds, of which about 14,000 (4.5%) showed an effect of 50% or more. The effect is printed as a negative number. The list comes from a sample in which strong results are over-represented; it also holds similar structures and randomly drawn compounds.
# Molecular target: human ether-à-go-go-related gene (hERG) potassium channel (human, UniProt Q12809)
# Experiment: primary screen, population patch clamp on CHO cells stably expressing hERG; higher = less effect of the substance
# 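Note: peak tail current of the secondary pulse compared with the same well before compound.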
# human ether-à-go-go-related gene (hERG) potassium channel, sequence (Q12809 whole entry, looked up): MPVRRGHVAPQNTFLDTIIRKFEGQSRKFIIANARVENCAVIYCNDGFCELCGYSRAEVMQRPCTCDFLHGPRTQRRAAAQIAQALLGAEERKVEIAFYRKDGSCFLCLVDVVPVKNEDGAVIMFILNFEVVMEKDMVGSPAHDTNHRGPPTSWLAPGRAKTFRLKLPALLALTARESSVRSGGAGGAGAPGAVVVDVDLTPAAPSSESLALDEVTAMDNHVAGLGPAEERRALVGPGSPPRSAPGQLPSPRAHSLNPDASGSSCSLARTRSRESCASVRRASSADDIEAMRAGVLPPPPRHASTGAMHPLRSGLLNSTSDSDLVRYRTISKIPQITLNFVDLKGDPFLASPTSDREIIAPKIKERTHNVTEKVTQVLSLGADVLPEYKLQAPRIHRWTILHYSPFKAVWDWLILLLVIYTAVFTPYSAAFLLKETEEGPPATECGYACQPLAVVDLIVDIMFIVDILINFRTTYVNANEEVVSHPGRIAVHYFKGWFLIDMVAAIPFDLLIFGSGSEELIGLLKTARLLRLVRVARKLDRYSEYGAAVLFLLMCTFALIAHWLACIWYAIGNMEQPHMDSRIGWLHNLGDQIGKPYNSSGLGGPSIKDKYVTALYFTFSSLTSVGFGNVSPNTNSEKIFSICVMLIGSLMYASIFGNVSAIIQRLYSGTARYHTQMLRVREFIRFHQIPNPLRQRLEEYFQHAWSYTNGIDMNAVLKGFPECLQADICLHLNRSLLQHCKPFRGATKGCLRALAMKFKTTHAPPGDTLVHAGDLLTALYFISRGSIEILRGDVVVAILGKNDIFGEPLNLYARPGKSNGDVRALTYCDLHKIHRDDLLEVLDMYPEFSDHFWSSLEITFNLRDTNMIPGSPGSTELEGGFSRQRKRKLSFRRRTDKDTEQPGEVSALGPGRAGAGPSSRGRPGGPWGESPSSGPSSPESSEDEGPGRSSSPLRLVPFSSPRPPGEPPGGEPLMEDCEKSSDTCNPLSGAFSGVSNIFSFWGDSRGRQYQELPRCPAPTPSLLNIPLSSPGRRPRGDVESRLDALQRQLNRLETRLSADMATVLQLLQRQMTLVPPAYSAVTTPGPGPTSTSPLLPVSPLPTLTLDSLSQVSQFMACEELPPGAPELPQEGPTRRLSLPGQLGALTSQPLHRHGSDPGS
row,Structure (SMILES),"hERG current change (%, negative = inhibition) at 10uM [%]"
1,CCc1ccc(OCC(=O)Nc2ccc(CN3CCCCC3)cc2)cc1,-18
2,CCCCCCCn1c(=O)c(C(=O)OC)c(N)c2ccccc21,-9
3,Cc1cccc(-c2ccc3ncnc(NCc4cccnc4)c3c2)c1,-70.5
4,C/C(CCN1CCc2nc(-c3ccccc3)c(-c3ccccc3)cc2C1)=N\O[C@@H](C)c1cc(-c2c(C)cc(C)cc2C)no1,4.08
5,CNC(=O)c1c(NC(=O)c2ccc(N3C(=O)CCC3=O)cc2)sc2c1CCCC2,-13.3
6,O=C(Nc1cccc2ccccc12)NC1CCCCC1O (stereo not shown),0.227
7,CCOC(=O)C1CCCN(C(=O)c2cccc(S(=O)(=O)N3CCOCC3)c2)C1 (stereo not shown),15.6
8,CCOC(=O)c1c(NC(=O)CC)sc2c1CCN(Cc1ccccc1)C2.Cl,-14.5
9,c1cncc(CNc2ncnc3sc4c(c23)CCCC4)c1,-78
10,Cc1ccn2c(CN(C)CCn3nc(C)cc3C)c(C(=O)N3CCCCCC3)nc2c1,4.86
11,COc1cccc(-n2nnc(S(=O)(=O)c3ccc(C)cc3)c2N)c1,10.5
12,O=C(NCCS(=O)(=O)N1CCN(c2ccccc2F)CC1)c1cc(=O)c2ccccc2o1,15
13,COc1ccc(CCn2c(-c3ccco3)nc3nc4ccccc4nc32)cc1,-3.77
14,Cc1ccc(OCCNC(=O)c2ccccc2O)cc1,8.04
15,COc1cc(O)c(C(CCN2CCOCC2)c2ccc3c(c2)OCO3)c(OC)c1 (stereo not shown),-59.5
16,Fc1cccc(Nc2nc(-c3ccncc3)nc3ccccc23)c1,15.4
17,COc1ccccc1NC(=O)CCN1CCN(Cc2ccccc2)CC1,-22.3
18,COc1cc2c(c(OC)c1OC)-c1c(cc3c(c1O)OCO3)C[C@@H](C)[C@@H](C)C2,0.26
19,Cc1ccc(CNc2ccc3c(c2)ncn3C)cc1,-33.8
20,COc1ccc(Cl)cc1-n1c(C)cc(C=O)c1C,4.29
21,COc1cc(=O)[nH]c(SCc2c(F)c(F)c(F)c(F)c2F)n1,0.443
22,O=S(=O)(O)c1cccc(N=Nc2c(O)ccc3ccccc23)c1,16.4

row,Structure (SMILES),"hERG current change (%, negative = inhibition) at 10uM [%]"
1,O=C(NCCCCc1ccccc1)c1cccc(Br)c1,-3.79
2,CCC1CCCCN1Cc1ccc(OC)c(C)c1C (stereo not shown),-31.2
3,COc1ccc(N2CCN(CCCn3c(=S)[nH]c4ccccc4c3=O)CC2)cc1,-36.7
4,c1ccc(CSc2nnc(-c3ccccn3)n2-c2ccccc2)cc1,-10.6
5,CCC[N+]12CCC(CC1)C(=C(c1ccccc1)c1ccccc1)C2.[Br-],-70.1
6,Cc1ccc(NC(=S)NNC(=S)NC2CCCCC2)cc1,21
7,COCCCNC(=S)N1CCC(NC(=O)c2ccco2)CC1,-4.82
8,Cc1ccc(CNc2ccc3c(c2)ncn3C(C)C)cc1,-78.3
9,Cc1ccccc1NC(=O)c1ccc(-n2cncn2)nc1,-14.1
10,c1ccc2c(c1)OCCOCCOCCOCCOCCOc1ccccc1OCCOCCOCCO2,-59.2
11,CCOC(=O)N1CCN(c2nc(-c3cccc(OC)c3)cc(C(F)(F)F)n2)CC1,6.67
12,CCCn1cnc2cc(NCc3cccs3)ccc21,-10.9
13,COc1ccc(-n2c(SCC3CNC(=O)O3)nnc2-c2ccc(Cl)cc2)cc1 (stereo not shown),-54.8
14,O=c1[nH]cccc1-c1nc2cc(Cl)ccc2n1Cc1ccccc1,-12
15,CC1CCCN(C(=O)CCc2nnc(-c3ccc4c(c3)OCO4)o2)C1 (stereo not shown),-4.43
16,O=C(/C=C/c1ccc(Cl)cc1)N1CCN(c2ccccn2)CC1,-32.3
17,COc1ccc(Cc2ccc(OC)c(N)c2)cc1N,-52.6
18,O=C(CN1C(=O)NC(c2ccccc2)(c2ccccc2)C1=O)N1CCN(c2ccc(F)cc2)CC1,-68.4
19,COc1ccc(C(=O)NC2CCN(CC(=O)NCc3ccccc3)CC2)cc1,-24.4
20,CCc1sc(C(=O)N2CCC3(CC2)OCCO3)cc1Br,-7.08
21,CCCCn1c(SCC(=O)Nc2ccc3c(c2)CCC3)nc2ccccc2c1=O,-33.6
